The results in this text go back to PubChem BioAssay (NCI).

This is part of a sample that, as a whole, favours compounds with a hit. Of some 83,000 tested, about 20% had one in any assay.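 The test compound was applied at a single concentration to cells in 96-well plates for 48 hours, and percent growth was recorded.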 A number with no mark means an inactive call. The source made the active and inactive calls. The calls were made as follows: active = growth percent below 10; inactive = the rest.

The subject of this test is MDA-MB-468 breast. The test is described as follows: NCI-60 one-dose screen, 48 h (100 = growth as untreated, 0 = no growth, -100 = all killed). Conditions: 10 µM unless noted.
Consider `Oc1ccc(Nc2ccccc2)cc1`, for which the growth is 86.4%. Next, `O=[N+]([O-])c1ccc(S(=O)(=O)NN=C2CCCCC2)cc1`: 115%; `Cn1cc(C(=O)c2nc(-c3c[nH]c4ccccc34)no2)c2ccccc21`: -4.38% (active); `CC1(C)S(=O)(=O)OCCOS1(=O)=O`: 101%. Next, `COc1ccc2c(c1)c(CC(=O)[Se]CCC#N)c(C)n2C(=O)c1ccc(Cl)cc1`: -36% (active); `C[C@]12O[C@H](C[C@]1(O)CO)n1c3ccccc3c3c4c(c5c6ccccc6n2c5c31)CNC4=O`: -47.5% (active); `O=C(NNc1nc2cc(F)c(F)cc2n2c(CN3CC4CNCC4C3)ccc12)c1cnccn1` (stereo not given): -4.58% (active). Next, `O=C(Nc1ccc(Cl)cc1F)c1cc(F)ccc1O`: 3.61% (active); `C#CCOc1ccc2ncnc(NCc3cccc(NC(=O)CCl)c3)c2c1`: 4.87% [8.25 µM] (active); `CCOC(=O)c1c(NC(=O)c2ccc(C(C)(C)C)cc2)sc2cc(OCCN3CCCCC3)ccc12`: 85.8%. With `COc1cc2c(c(OC)c1OC)CCC(c1cccc(C(=O)Nc3ccc(C#N)cc3)c1)O2` (stereo not given), the growth is 46.4%. Take `CC/C(=C(\CC)c1ccc(OCCN(CC)CC)cc1)c1ccc(OCCN(CC)CC)cc1`: the growth was 0.372% (active). For `Cc1cc(C(C#N)c2ccc(Cl)cc2)c(Cl)cc1NC(=O)c1cc(I)cc(I)c1O` (stereo not given), the growth is 58.9%. The value for `Clc1ccc(-c2cc(-c3ccccc3)nc(N3CCN(CCCNc4ccnc5cc(Cl)ccc45)CC3)n2)cc1` was -34% (active); that for `OCCCCCCNc1ncnc2cc(Cl)ccc12` was 74.1%; that for `COc1ccc2c(C3=C(c4c[nH]c5ccccc45)C(=O)N(O)C3=O)coc2c1` was 88.6%. As to `Nc1nc(Nc2ccccc2)n[nH]1`, the growth is 120%. The value for `C=C1C(=O)O[C@H]2[C@H]1CC/C(COC(=O)/C=C\C(=O)NCc1ccc(Cn3c(=O)sn(CCCCl)c3=O)cc1)=C\CC[C@@]1(C)O[C@@H]21` was 40.3%; that for `CSC1=NCCCC1` was 102%. Next, `O=[N+]([O-])c1ccc(Sc2cccc[n+]2[O-])c2nonc12`: 49.3%; `COC(=O)c1c2c(c(C)[n+]([O-])c1C)C(=O)C=C(NCc1ccc(OC)cc1)C2=O`: -61% (active); `CC1(C)OC2C(COC(c3ccccc3)(c3ccccc3)c3ccccc3)OC(c3c[nH]c4c(N)ncnc34)C2O1` (stereo not given): 30%.

With `NC(=S)NS(=O)(=O)c1ccc(N)cc1`, the growth was 96.5%.

In the case of `COc1ccccc1/C=C/C(=O)c1ccccc1`, the growth is 21.4%. `CN1CCN(Cc2ccc(NC(=O)c3[nH]ncc3Nc3ccnc4ccsc34)cc2)CC1`: the growth was 18.5%.

For `COc1ccc(S(=O)(=O)NCCCNc2nccc(-c3[nH]c(-c4ccccc4)nc3-c3ccc(Cl)c(O)c3)n2)cc1`, the growth is 78.3%. Next, `O=S(=O)(Nc1ccc(-c2nc(-c3cccc(OCCN4CCOCC4)c3)c(-c3ccnc(Br)c3)[nH]2)cc1)c1ccccc1`: 1.46% (active); `CC1(COc2ccc3ncc(C#Cc4cncc(C(=O)Nc5cccc(C(F)(F)F)c5)c4)n3n2)COC1`: 102%. Next, `Cc1cc(C(C)(C)C)cc(C)c1CC1=NCCN1`: 93.5%; `COc1ccc(C(c2ccc(OCCN(C)C)cc2)c2cc3ccccc3c3ccccc23)cc1` (stereo not given): 2.65% (active); `CCN(CC)Cc1c(-c2cccc(OC(F)(F)F)c2)[nH]c2ccc(N3CCCC3)cc2c1=O`: 93.1%.

For `Nc1nc(N)c2cc(NCc3ccc(Cl)c(Cl)c3)ccc2n1`, the growth was -84.7% (active). For the compound `N#C/C(=C\c1ccc(-c2cc(C(F)(F)F)ccc2Cl)o1)c1nc(-c2ccco2)cs1`, the growth is -3.16% (active). The value for `O=C(c1cccc(N2CCOCC2)n1)c1c[nH]c2ccccc12` was 89.5%. Next, `O=[N+]([O-])c1ccc(C2CC(c3ccccc3)=Nc3ccccc3S2)cc1` (stereo not given): 77.7%; `COc1ccc(-c2nn(-c3cccc(Cl)c3)cc2-c2c(C#N)c(N)n(N)c(=O)c2C#N)cc1`: 56.1%; `COc1cc(C2CC(c3ccc(C)cc3)=NN2C=O)ccc1Oc1ccnc2cc(Cl)ccc12` (stereo not given): 58.4%.

Turning to `CCCCN(CCCC)C(=O)CC`, the growth is 113%. Next, `N#C/C(=C\c1ccc(-c2ccc(Cl)cc2)o1)C(=O)Nc1ncc(Cc2ccc(Cl)cc2)s1`: 77.9%.

With `c1ccc(-c2nnc(Nc3nnc(-c4ccccc4)s3)s2)cc1`, the growth was 107%.
